PubChem BioAssay (NCI)
Compounds without any hit were thinned out: in the full panel of roughly 83,000, 20% have a hit.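 Method: cells in 96-well plates; compound added at one concentration; 48 h incubation; percent growth measured; values under 10 scored active.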 Active and inactive are the calls of the source.

Tested on: HL-60(TB) leukemia
Assay: NCI-60 one-dose screen, 48 h (100 = growth as untreated, 0 = no growth, -100 = all killed)
Details: 10 µM unless noted

SMILES	growth
Cc1ccc(S(=O)(=O)n2cc(C(=O)C(=O)Nc3ccncc3)c3ccccc32)cc1	16.1% (inactive)
C=C(C)COc1ccc(C(C)(C)C)cc1	104% (inactive)
Cc1ccc(Nc2nnc(-c3ccc(Cl)cc3)o2)c(C)c1	84.2% (inactive)
CC(C)NCC(O)COc1ccc(CC(N)=O)cc1 (stereo unspecified)	101% (inactive)
C=C(C)[C@@H]1CC[C@]2(C(=O)N3CCOCC3)CC[C@]3(C)[C@H](CC[C@@H]4[C@@]5(C)C/C(=C/c6ccncc6)C(=O)C(C)(C)[C@@H]5CC[C@]43C)[C@@H]12	26.2% (inactive)
O=c1nc2oc3ccc4ccccc4c3cc-2s1	-29.2% (active)
O=C(CCCCNC(=O)c1nc(-c2ccccc2)n(-c2ccccc2)n1)NO	97% (inactive)
Cc1cc(C)c2c(c1)N1OC(C2)C[C@H]1/C=C/c1ccccc1 (stereo partly specified)	82.2% (inactive)
Cc1csc(NC(=O)c2sc3nc(-c4cccs4)ccc3c2N)n1	105% (inactive)
CCC(C)C(N)C(=O)NNc1n[nH]c(=S)n1N (stereo unspecified)	100% (inactive)
CCOC(=O)c1cc(C)n(-c2ccc(C(=O)O)cc2)c1C	86.2% (inactive)
COc1ccc2c(c1)C/C(=C\c1cc(-c3cc(OC)c(OC)c(OC)c3)n[nH]1)C2=O	79% (inactive)
Cc1cc2nc3c(=O)[nH]c(=O)nc-3n(CC=O)c2cc1C	-55.8% (active)
COc1ccc(C2C=C(c3ccc(N)cc3)N=C3SC=CN32)cc1OC (stereo unspecified)	105% (inactive)
COc1ccc(C/C(C)=C(\c2ccc(Cl)cc2)c2ccc(OCCCN(C)C)cc2)cc1	69.9% (inactive)
Cc1ccc(Nc2nc(NCCO)c3ccccc3n2)cc1C	-10.3% (active)
Clc1ccc(Nc2nccc(Nc3ccc4[nH]ncc4c3)n2)cc1	51.5% (inactive)
N=C1N=C(N)CS1	112% (inactive)
COc1ccc(Cn2nc(-c3ccccc3)c3c2CCc2cnoc2-3)cc1	69.4% (inactive)
CC(C)OC(=O)OCOP(=O)(OCOC(=O)OC(C)C)C1CCCN(O)C1=O (stereo unspecified)	6.5% (active)
O=c1c2c3c(sc2nc(N/N=C/c2ccc(Br)cc2)n1Cc1ccccc1)CCCC3	71.2% (inactive)
COc1ccc(/C=N/Nc2cc(=O)[nH]c3ccc(C)cc23)cc1	94.2% (inactive)
CSc1nnc(C2=CC(=O)c3ccccc3C2=O)n1-c1ccccc1	4.64% (active)
CC[n+]1c(C)ccc2cc(C)ccc21	87% (inactive)
CCC1(C2CCCC2)NC(=O)NC1=O (stereo unspecified)	90.9% (inactive)
CS(=O)(=O)c1ccc(C(=O)N2N=C(c3ccccc3)CC2c2ccc3c(c2)OCO3)cc1 (stereo unspecified)	37% (inactive)
